Data from PubChem BioAssay AID720513 (Broad Institute, 2013).
About 480 (23%) of roughly 2,100 compounds were called active. Roughly 5% stayed inconclusive and do not appear here.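 How the source made its calls: active means fitted curve reaches 40% activation at or below the top valid concentration, in every replicate test; inconclusive means replicate tests disagree on the call; inactive means the rest, including activity in the opposite direction.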 A selection follows. Entries with a potency or affinity are not part of this list.

Test: PGC1a acetylation increase, cellular AlphaLISA – cell-based, cherry-picked samples, set 6, dose response (AID 720513);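 further: cells made to overexpress flag tagged PGC1a plus GCN5 acetyltransferase by viral infection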
Details: U2OS PGC1a acetylation AlphaLISA, overnight, 0 = neutral, -100 = inhibitor control; series mostly up to 19.5 µM

outcome, inactive:
CN(C)S(=O)(=O)c1cc(NC(=O)CN2CCc3ccccc32)ccc1Cl
CC(C(=O)N1CCc2ccccc2C1)N(c1ccccc1)S(C)(=O)=O (stereo not given)
CCOC(=O)c1cnn(-c2ccccc2)c1-n1cccc1C(=O)C(=O)Nc1ccc(F)cc1
CCOC(=O)c1ccc(NC(=O)CCS(=O)(=O)c2ccc(Br)s2)cc1
CCOCCCNC(=O)C1CCN(C(=O)Nc2ccc(C)cc2)CC1
Cc1cc(=O)[nH]c(SCC(=O)N2CCc3ccccc3C2)n1
CC(C)Oc1ccc2nnnn2n1
CCCSCC(=O)Nc1ncc2c(n1)-c1ccccc1CC2
C[C@H]1CN([C@@H](C)CO)S(=O)(=O)c2ccc(C#CC3CCCCC3)cc2O[C@@H]1CN(C)Cc1cccnc1
O=C(c1ccco1)N1CCN(C(=O)N2c3ccccc3Sc3ccccc32)CC1
CCc1nc(SCC(=O)N2c3ccccc3Sc3ccccc32)c2ccccc2n1
O=c1[nH]c2ccccc2nc1/C=C/c1ccc(O)cc1
C[C@H]1CN([C@@H](C)CO)C(=O)c2cccc(NC(=O)Nc3ccc(F)cc3)c2O[C@@H]1CN(C)S(=O)(=O)c1cn(C)cn1
C[C@H](NS(=O)(=O)c1ccc2c(c1)OCCCO2)C(=O)N1CCN(Cc2ccccc2)CC1
COc1ccc2c(-c3ccccc3)cc(=O)[nH]c2c1
O=C(c1cc(-c2ccccc2)nc2ccccc12)N1N=C(C(F)F)CC1(O)C(F)F (stereo not given)
C=CCn1c(SCC(=O)Nc2ccc(C(=O)O)cc2)nnc1-c1cccnc1
COc1ccc(NC(=O)N[C@@H]2C=C[C@@H](CC(=O)NCc3ccccn3)O[C@@H]2CO)cc1
COc1ccc(C2(NC(C)=O)CCN(C(=O)CCC(=O)O)CC2)cc1
CN(c1ncnc(N)c1[N+](=O)[O-])C1CCS(=O)(=O)C1 (stereo not given)
CCN(C(=O)C1CC1)C1CCS(=O)(=O)C1 (stereo not given)
COCC(=O)Nc1ccc2c(c1)OC[C@@H](C)N(C(=O)c1ccccn1)C[C@@H](C)[C@@H](OC)CN(C)C2=O
CC1CCCCC1NC(=O)C1CCN(S(=O)(=O)N2CCOCC2)CC1 (stereo not given)
C[C@H](CO)N1C[C@H](C)[C@@H](CN(C)CC2CC2)Oc2cc(-c3cccnc3)ccc2S1(=O)=O
CCSc1nnc(NC(=O)CSC2=NCCS2)s1
COc1cccc(N2C(=O)CC(N3CCC(c4nc5ccccc5[nH]4)CC3)C2=O)c1 (stereo not given)
O=C(Cc1ccncc1)NCC[C@H]1CC[C@@H](NC(=O)C2CC2)[C@H](CO)O1
CCOC(=O)C1=C(CNCc2ccc(C)cc2)NC(=O)NC1c1cc(C)ccc1C (stereo not given)
CCN(CC)S(=O)(=O)c1cccc(-c2nnc(SCc3ncc(-c4ccccc4)o3)n2C)c1
NC(=O)NC(=O)Nc1ccccc1Cl
Cc1nc2ccc(C(=O)Nc3ccccc3Cl)cc2s1
CCN(CC)C(=O)[C@H]1CC(CC(=O)NCc2cccc(C(F)(F)F)c2)C(=O)N2CCc3c([nH]c4ccccc34)[C@]12C (stereo not given in full)
O=C(CCNC(=O)C1CCN(S(=O)(=O)c2ccc(F)cc2)CC1)NCc1ccccc1Cl
CC(=O)Nc1ccc(S(=O)(=O)N2CCN(c3ccccn3)CC2)cc1
N#Cc1cc2c(=O)n3ccccc3nc2n(Cc2cccnc2)c1=O
O=C1C2C3CCC(C3)C2C(=O)N1CNc1ccc(F)cc1 (stereo not given)
O=c1cc(CSc2ccccn2)[nH]c(=O)[nH]1
Cc1nc2[nH]c(=O)c3c(n2n1)NC1=C(C(=O)CC(C)(C)C1)C3c1ccccc1 (stereo not given)
O=[N+]([O-])c1ccc(Oc2cccc(F)c2)c2ccncc12
Cc1cccc(S(=O)(=O)N(C)C[C@@H]2OCc3cn(nn3)CCCC(=O)N([C@@H](C)CO)C[C@H]2C)c1
O=C(NC1CCCN(Cc2ccc(Cl)cc2)C1)c1ccccc1C(F)(F)F (stereo not given)
O=C(OCn1ncc(Cl)c(Cl)c1=O)c1ccc(C(F)(F)F)cc1
CCc1nc(N)nc(N)c1-c1ccc(Cl)cc1
CCOC(=O)C1CCN(C2=NC(=O)/C(=C/c3ccc(O)cc3)S2)CC1
Cc1cccc2cc(CN(Cc3nnnn3Cc3ccco3)C3CCCC3)c3nnnn3c12
COc1cccc2c1C(CO)N1C(C#N)C3CC(C(=O)O)C(C1C2)N3C (stereo not given)
Cc1cccc(-n2c(CNC(=O)c3cccc([N+](=O)[O-])c3C)n[nH]c2=S)c1
COc1cccc(N(CC(=O)N2CCN(Cc3ccccc3)CC2)S(C)(=O)=O)c1
CCC(C)(C)n1nnnc1C(c1cccnc1)N1CCCC(C)C1 (stereo not given)
C[C@H](CO)N1C[C@H](C)[C@@H](CN(C)C(=O)C2CCCCC2)Oc2cc(C#Cc3ccncc3)ccc2S1(=O)=O
O=C(Nc1ccc2c(c1)C(=O)N(c1ccccc1)C2=O)c1cccs1
O=C(CNC(=O)c1sc2ccccc2c1Cl)NCc1ccccc1
COc1ccc(NC(=O)/C(Cl)=C(/Cl)S(=O)Cc2ccccc2)cn1 (stereo not given)
Cc1cccc(N(CC(=O)NC(C)(C)C)C(=O)CNC(=O)c2cccs2)c1
CN(C)C(=O)C[C@@H]1C=C[C@@H](NS(=O)(=O)c2ccccc2)[C@@H](CO)O1
CO[C@@H]1CN(C)C(=O)c2ccc(NC(=O)Nc3c(C)noc3C)cc2OC[C@H](C)N(CC2CC2)C[C@@H]1C
CCS(=O)(=O)c1ccc(O)c(NC(=O)COc2ccc(Br)cc2)c1
O=C(CSc1nnnn1-c1ccc(F)cc1)NNC(=O)c1ccco1
CC(=O)Nc1ccc(NC(=O)c2cc(=O)c3ccccc3o2)cc1
Cc1cc(=O)[nH]c2c1c(C)nn2C1CCCC1
